# Assay results published in PubChem BioAssay (NCATS).
# Records with an inconclusive call do not appear. Calls of active or inactive are those of the source. Unless noted, calls come from the whole dose curve; as a rule, active = well fitted curve in either direction with a large enough effect (not every such curve was filed as active); inconclusive = small, poorly fitted or top-dose-only effect, or another doubt; inactive = flat fitted curve, though single readings scatter.
# How the values were obtained:
# [1] = target: Lysosomal acid glucosylceramidase (Homo sapiens) (UniProt P04062); test: Glucocerebrosidase-p2 (AID 348; in the data active = potency below about 10 µM; note: potency is the fitted concentration of half-maximal effect); conditions: purified GBA, blue fluorogenic substrate, 40 min
# Outline: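 Compounds titrated from 0.6 nM upwards against 0.2 nM enzyme in pH 5.9 citric acid/KH2PO4, taurocholate, tween-20; blue fluorogenic substrate 80 uM, 40 min room temperature, stopped and read Ex 365/Em 440 for AC50.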
# [2] = AP1 Signaling Pathway (AID 357); conditions: ME-180 AP-1-bla reporter, EGF-induced, beta-lactamase ratio, 5 h; at 7.69 µM (top of the series) unless noted; note: % is set by controls: 0 for no effect and ±100 for the full control effect
# Outline: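 AP-1-bla ME-180 cells with beta-lactamase reporter under AP-1 response element, stimulated with EC50 EGF; compounds titrated, 5 hours at 37 degrees Celsius. CCF4 read at 460/530 nm ratio; positive and negative modulators judged by AC50.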
# [3] = target: Cytochrome P450 1A2 (Homo sapiens) (UniProt P05177); test: p450-cyp1a2 (AID 410; calls by dose curve; note: potency is the fitted concentration of half-maximal effect;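 for activity change, negative = inhibition: -100% = full effect of reference inhibitor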); conditions: recombinant CYP1A2, luciferin-ME demethylation, luminescence; series mostly up to 57 µM
# Outline: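 Inhibition was calculated relative to 57 uM furafylline (full inhibition). The reaction used human CYP1A2 at 20nM with Luciferin-ME at its Km, 100uM, driven by an NADPH-regenerating system for 60 min at room temperature.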
# [4] = NFAT Signaling Pathway (AID 444); conditions: Jurkat NFAT-bla M1, carbachol, beta-lactamase ratio, 5 h; at 7.69 µM (top of the series) unless noted;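 note: carbachol stimulus at about its EC50 of 1 µM final; % is set by controls: 0 for no effect and ±100 for the full control effect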
# Outline: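 Read-out: CCF4 FRET ratio (460 nm/530 nm) after 1 h RT dye loading, used for %activity and AC50 from titration series. Cells: Jurkat NFAT-β-lactamase/M1 line, treated with compound plus 1 uM carbachol for 5 h, 37 °C.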
# [5] = Stat Signaling Pathway (AID 446); conditions: ME-180 SIE beta-lactamase reporter, IL-6 stimulated, 5 h; at 7.69 µM (top of the series) unless noted;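 note: ME-180 cervical cancer cells given 40 pM IL-6 alongside compound; SIE-controlled beta-lactamase reporter measured as 460/530 nm FRET emission ratio; % is set by controls: 0 for no effect and ±100 for the full control effect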
# Outline: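 IL-6/STAT signaling read in ME-180 cells via an SIE beta-lactamase reporter. Stimulus was 40 pM IL-6 (its AC50) for 5 hrs, so both activation and inhibition register.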
# [6] = target: Glucocorticoid receptor (Homo sapiens) (UniProt P04150); test: GR-EFC Redistribution (AID 451; calls by dose curve; note: potency is the fitted concentration of half-maximal effect); conditions: CHO-K1 GR-EFC translocation, beta-gal luminescence, 2 h
# Outline: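 Translocation of GR-ED fusion to nuclear EA restores b-gal, read by luminescence after 1 h room-temperature detection. Engineered CHO-K1 biosensor cells, 1,000/well, exposed 2 h at 37 C to titrations up to 46 uM final.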
# [7] = target: Mitogen-activated protein kinase 10 (Mus musculus) (UniProt Q61831); test: JNK3 AlphaScreen Assay (AID 530); conditions: JNK3 lysate, c-Jun phosphorylation; series mostly up to 57.1 µM;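 note: kinase came from lysate of stimulated human HepG2 cells; signal reports phosphorylation of biotinylated GST-cJun 1-79 at Ser73 with 10 µM ATP; % is set by controls: 0 for no effect and ±100 for the full control effect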
# Outline: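 Room-temperature AlphaScreen kinase assay; pre-activated HepG2 lysate as JNK3 source, biotin-GST-cJun(1-79) substrate, 10 uM ATP, compound 15 min preincubation.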
# [8] = target: 3',5'-cyclic-AMP phosphodiesterase 4B (Homo sapiens) (UniProt Q07343); test: qHTS Assay for Inhibitors of PDE-IV (AID 607; active = well fitted activation curve with a large enough effect in the main read-out, with a control signal flat, not every such curve was filed as active; note: % of control where 0% means no effect); conditions: HEK293 ACTOne CNG channel cells, membrane potential fluorescence; series mostly up to 22.9 µM
# Outline: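 Live HEK293 cells with a modified cyclic nucleotide-gated (CNG) channel report intracellular cAMP via membrane-potential dye fluorescence (ex 535/em 590 nm). Endogenous PDE-IV was targeted. Compounds were tested at up to 22.9 uM final; RO 20-1724 100 uM served as control.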
# [9] = target: Cytochrome P450 3A4 (Homo sapiens) (UniProt P08684); test: qHTS Assay for Activators of Cytochrome P450 3A4 (AID 885; active = well fitted curve in the direction sought with a large enough effect; an effect the other way counts as inactive or inconclusive; note: nearly all actives have a fitted effect of over 65% in size; note: potency is the fitted concentration of half-maximal effect); conditions: recombinant CYP3A4, Luciferin-PPXE luminescence, 60 min; series mostly up to 57.1 µM
# Outline: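 Quantitative HTS format: compounds preincubated with 20nM human CYP3A4 and Luciferin-PPXE substrate at KM, reaction started by NADPH regeneration, stopped after 60 min, luciferase luminescence read 20 min later.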
# [10] = qHTS Assay for Lipid Storage Modulators (AID 1519; calls by dose curve); conditions: Drosophila S3 cells, BODIPY lipid droplet/cell ratio, laser cytometry, cells loaded with oleic acid; for activity change, negative = inhibition: at 57.5 µM (top of the series)
# Outline: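 Cells seeded at 5,000 per well were treated with compounds over a concentration series and loaded with oleic acid (400 uM, as added). Lipid droplet fluorescence (488 nm excitation, 500-530 nm channel) was read by laser-scanning cytometry and normalized to 20 uM Triacsin C.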
# [11] = Primary qHTS for small molecule stabilizers of the endoplasmic reticulum resident proteome: Secreted ER Calcium Modulated Protein (SERCaMP) assay (AID 1508630; active = well fitted curve in the direction sought with a large enough effect; an effect the other way counts as inactive or inconclusive; note: % is set by controls: 0 for no effect and ±100 for the full control effect); conditions: SH-SY5Y GLuc-SERCaMP (Gaussia luciferase released on ER calcium loss) secretion, thapsigargin, luminescence; series mostly up to 38.4 µM
# Outline: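 GLuc-SERCaMP-expressing SH-SY5Y cells, pretreated 16 h with compound, are challenged with thapsigargin to empty ER calcium stores; after 4 h, coelenterazine is added directly to the medium and luminescence is imaged.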
# [12] = target: Cytochrome P450 2D6 (Homo sapiens) (UniProt P10635); test: qHTS Assay for Inhibitors and Substrates of Cytochrome P450 2D6 (AID 891; active = well fitted curve in the direction sought with a large enough effect; an effect the other way counts as inactive or inconclusive; note: potency is the fitted concentration of half-maximal effect; nearly all actives have a fitted effect of over 60% in size); conditions: recombinant CYP2D6, luciferin-ME EGE luminescence; series mostly up to 57.1 µM
# Outline: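 Human CYP2D6 (5 nM) with 30 uM Luciferin-ME EGE (at Km) in 100 mM KPO4, compound preincubated 10 min, then NADPH regeneration system for 60 min at room temperature. Luciferin read by luminescence; normalized to 1.43 uM quinidine.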
# [13] = qHTS Assay for Identification of Small Molecule Agonists for Hypoxia Response Element Signaling Pathway (AID 914; active = well fitted activation curve with a large enough effect in the signal ratio, with a control signal flat, not every such curve was filed as active; the % refers to the signal ratio; note: % of control where 0% means no effect); conditions: ME-180 (cervical carcinoma) HRE-bla reporter, beta-lactamase ratio, CoCl2, 17 h; activation: stronger effect = higher value
# Outline: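 Compounds in a titration series were added to ME-180 reporter cells alongside an EC50 level of CoCl2. After 17 hours, beta-lactamase activity was read as the 460nm/530nm emission ratio of CCF4, giving AC50 values.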
# [14] = measured here: cell count channel max response
# [15] = measured here: lipid channel max response
# Chain of 3',5'-cyclic-AMP phosphodiesterase 4B (Homo sapiens) (Q07343 whole entry, looked up): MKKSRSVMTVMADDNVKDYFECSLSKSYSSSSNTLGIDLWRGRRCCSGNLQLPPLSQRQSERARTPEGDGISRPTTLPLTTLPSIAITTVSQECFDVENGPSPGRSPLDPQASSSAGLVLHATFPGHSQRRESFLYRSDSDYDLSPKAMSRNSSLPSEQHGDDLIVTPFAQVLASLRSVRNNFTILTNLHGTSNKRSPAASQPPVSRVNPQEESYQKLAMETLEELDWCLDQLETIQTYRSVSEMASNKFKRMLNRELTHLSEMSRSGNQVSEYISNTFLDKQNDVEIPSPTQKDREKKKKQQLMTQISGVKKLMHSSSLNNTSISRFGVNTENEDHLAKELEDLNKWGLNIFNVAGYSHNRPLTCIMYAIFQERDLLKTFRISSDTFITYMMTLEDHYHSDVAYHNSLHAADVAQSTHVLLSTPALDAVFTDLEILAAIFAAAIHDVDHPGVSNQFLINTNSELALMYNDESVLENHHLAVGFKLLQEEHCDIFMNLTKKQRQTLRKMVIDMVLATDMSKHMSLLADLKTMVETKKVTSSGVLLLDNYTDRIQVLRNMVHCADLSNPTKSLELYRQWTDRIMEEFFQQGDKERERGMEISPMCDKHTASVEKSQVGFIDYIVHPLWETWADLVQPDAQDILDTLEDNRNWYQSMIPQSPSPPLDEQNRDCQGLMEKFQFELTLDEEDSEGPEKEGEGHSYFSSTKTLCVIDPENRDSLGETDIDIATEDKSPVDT
# Chain of Cytochrome P450 3A4 (Homo sapiens) (P08684 whole entry, looked up): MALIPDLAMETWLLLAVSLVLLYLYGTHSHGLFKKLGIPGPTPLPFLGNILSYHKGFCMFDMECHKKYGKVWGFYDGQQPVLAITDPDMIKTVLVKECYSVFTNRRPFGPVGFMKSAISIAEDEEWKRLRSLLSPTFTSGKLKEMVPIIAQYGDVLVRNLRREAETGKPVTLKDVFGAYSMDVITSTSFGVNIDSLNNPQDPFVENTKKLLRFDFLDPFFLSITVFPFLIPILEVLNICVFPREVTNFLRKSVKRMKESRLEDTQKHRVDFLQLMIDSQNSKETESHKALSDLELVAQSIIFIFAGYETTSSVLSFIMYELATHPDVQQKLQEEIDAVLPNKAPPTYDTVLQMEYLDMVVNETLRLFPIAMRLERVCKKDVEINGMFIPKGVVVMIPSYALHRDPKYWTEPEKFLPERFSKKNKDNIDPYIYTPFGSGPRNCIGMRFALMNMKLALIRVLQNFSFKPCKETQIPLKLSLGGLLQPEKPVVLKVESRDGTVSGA
# Chain of Glucocorticoid receptor (Homo sapiens) (P04150 whole entry, looked up, the tested form may be a part): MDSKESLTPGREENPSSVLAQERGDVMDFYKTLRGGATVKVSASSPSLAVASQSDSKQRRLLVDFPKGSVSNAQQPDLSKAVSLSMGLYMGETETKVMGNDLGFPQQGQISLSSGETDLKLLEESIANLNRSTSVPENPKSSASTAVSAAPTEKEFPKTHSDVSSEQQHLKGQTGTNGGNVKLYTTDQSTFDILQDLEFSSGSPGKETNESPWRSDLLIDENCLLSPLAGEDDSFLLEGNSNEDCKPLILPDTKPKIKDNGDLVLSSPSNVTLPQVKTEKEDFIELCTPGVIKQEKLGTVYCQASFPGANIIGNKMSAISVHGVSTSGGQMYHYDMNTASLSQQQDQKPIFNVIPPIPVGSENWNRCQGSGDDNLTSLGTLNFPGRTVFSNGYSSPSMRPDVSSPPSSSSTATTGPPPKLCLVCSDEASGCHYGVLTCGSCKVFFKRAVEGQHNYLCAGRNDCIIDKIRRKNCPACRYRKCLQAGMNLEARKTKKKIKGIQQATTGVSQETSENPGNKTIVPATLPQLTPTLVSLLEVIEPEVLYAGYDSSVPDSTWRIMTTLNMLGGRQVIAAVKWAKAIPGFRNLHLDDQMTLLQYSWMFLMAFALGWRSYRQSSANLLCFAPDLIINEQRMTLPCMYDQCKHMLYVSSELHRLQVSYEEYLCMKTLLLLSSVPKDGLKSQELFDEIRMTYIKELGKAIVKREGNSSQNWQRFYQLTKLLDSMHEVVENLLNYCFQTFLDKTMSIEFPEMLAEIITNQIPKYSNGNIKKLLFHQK
# Chain of Lysosomal acid glucosylceramidase (Homo sapiens) (P04062 whole entry, looked up): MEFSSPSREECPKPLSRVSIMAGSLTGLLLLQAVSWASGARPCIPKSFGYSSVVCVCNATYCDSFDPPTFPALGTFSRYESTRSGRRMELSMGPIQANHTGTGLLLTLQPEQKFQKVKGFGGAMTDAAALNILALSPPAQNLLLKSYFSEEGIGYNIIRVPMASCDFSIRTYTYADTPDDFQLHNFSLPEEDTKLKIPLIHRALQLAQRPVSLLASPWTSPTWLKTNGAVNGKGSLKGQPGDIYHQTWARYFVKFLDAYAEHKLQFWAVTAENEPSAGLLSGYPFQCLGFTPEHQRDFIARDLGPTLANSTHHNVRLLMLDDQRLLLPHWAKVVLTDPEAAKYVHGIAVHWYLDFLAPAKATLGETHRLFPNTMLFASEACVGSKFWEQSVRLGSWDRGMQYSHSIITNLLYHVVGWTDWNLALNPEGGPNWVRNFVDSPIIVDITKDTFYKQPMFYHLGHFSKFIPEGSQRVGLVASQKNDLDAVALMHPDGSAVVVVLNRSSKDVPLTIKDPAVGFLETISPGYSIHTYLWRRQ
# Chain of Cytochrome P450 2D6 (Homo sapiens) (P10635 whole entry, looked up): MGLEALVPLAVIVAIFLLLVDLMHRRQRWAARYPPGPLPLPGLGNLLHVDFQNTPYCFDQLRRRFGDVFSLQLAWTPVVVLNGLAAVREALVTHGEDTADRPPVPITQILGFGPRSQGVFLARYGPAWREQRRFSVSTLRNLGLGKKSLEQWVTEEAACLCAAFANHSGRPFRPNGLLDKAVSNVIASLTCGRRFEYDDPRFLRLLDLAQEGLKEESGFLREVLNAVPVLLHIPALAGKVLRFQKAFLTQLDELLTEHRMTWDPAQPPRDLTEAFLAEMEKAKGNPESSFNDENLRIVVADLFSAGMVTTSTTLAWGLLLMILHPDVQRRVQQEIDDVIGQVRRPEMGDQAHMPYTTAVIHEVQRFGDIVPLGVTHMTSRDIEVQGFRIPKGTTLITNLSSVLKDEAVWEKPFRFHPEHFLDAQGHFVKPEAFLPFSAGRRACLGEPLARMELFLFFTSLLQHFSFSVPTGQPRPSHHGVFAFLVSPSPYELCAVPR
# Chain of Cytochrome P450 1A2 (Homo sapiens) (P05177 whole entry, looked up): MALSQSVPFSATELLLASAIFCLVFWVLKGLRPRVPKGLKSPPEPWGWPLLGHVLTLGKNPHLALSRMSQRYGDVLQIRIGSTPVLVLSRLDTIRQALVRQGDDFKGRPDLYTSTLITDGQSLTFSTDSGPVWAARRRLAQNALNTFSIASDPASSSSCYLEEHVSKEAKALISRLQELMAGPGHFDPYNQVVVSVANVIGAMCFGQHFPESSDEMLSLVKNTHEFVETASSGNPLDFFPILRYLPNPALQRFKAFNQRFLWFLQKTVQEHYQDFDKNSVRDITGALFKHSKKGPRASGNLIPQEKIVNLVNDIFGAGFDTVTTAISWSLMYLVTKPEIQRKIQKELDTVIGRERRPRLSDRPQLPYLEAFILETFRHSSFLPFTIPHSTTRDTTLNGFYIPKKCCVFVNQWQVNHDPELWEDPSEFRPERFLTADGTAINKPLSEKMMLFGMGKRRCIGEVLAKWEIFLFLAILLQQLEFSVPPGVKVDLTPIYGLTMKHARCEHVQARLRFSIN
Structure (SMILES),Potency [1],"activity change, negative = inhibition [2]",Potency [3],"activity change, negative = inhibition [4]","activity, negative = inhibition [5]",Potency [6],outcome [7],Potency [8],Potency [9],"activity change, negative = inhibition [10]","max response [10, 14]","max response [10, 15]",Potency [11],Potency [12],activation [13]
O=C(c1cnccn1)N1CCC[C@@]2(CCN(c3ncccn3)C2)C1,> 11.4 µM (inactive),-3.69% (inactive),inactive,7.98% (inactive),-3.83% (inactive),> 46 µM (inactive),inactive,inactive,inactive,5.72% (inactive),9.64%,19.5%,inactive,,
Cc1noc(C)c1C(=O)N1CCC2(CCCN(Cc3nccs3)C2)CC1,> 11.4 µM (inactive),-7.07% (inactive),inactive,-16.6% (inactive),-1.5% (inactive),> 46 µM (inactive),inactive,inactive,inactive,5.37% (inactive),14.6%,22.3%,inactive,,
COc1ccc(NC(=O)N2CC[C@@]3(CCCN(C(=O)c4csnn4)C3)C2)cc1,> 11.4 µM (inactive),-1.53% (inactive),inactive,17.4% (inactive),7.84% (inactive),> 46 µM (inactive),inactive,inactive,inactive,5.36% (inactive),14.7%,23.5%,inactive,,
O=C(c1ccco1)N1CCC2(CC1)CN(C(c1ccccc1)c1ccccc1)C2,> 11.4 µM (inactive),-3.72% (inactive),inactive,11% (inactive),-4.65% (inactive),> 46 µM (inactive),inactive,inactive,10 µM (active),2.1% (inactive),5.15%,9.48%,inactive,1.26 µM (active),
Cc1noc(C)c1C(=O)N1CCC[C@@]2(CCN(Cc3ccccc3)C2)C1,> 11.4 µM (inactive),-8.33% (inactive),inactive,4.21% (inactive),3.42% (inactive),> 46 µM (inactive),inactive,inactive,inactive,2.65% (inactive),16.8%,22.2%,inactive,7.94 µM (active),
CS(=O)(=O)N1CCC2(CC1)CN(C(=O)Nc1cccc(C#N)c1)C2,> 11.4 µM (inactive),-6.48% (inactive),inactive,14.4% (inactive),-5.8% (inactive),> 46 µM (inactive),inactive,inactive,inactive,1.36% (inactive),4.56%,8.61%,inactive,,
CC(=O)N1CCC2(CC1)CN(C(c1ccccc1)c1ccccc1)C2,> 11.4 µM (inactive),14.1% (inactive),inactive,-5.45% (inactive),-8.55% (inactive),> 46 µM (inactive),inactive,inactive,15.8 µM (active),1.46% (inactive),13.6%,21%,inactive,,
CS(=O)(=O)N1CCC[C@@]2(CCN(C(=O)Nc3cccc(F)c3)C2)C1,> 11.4 µM (inactive),-7.6% (inactive),inactive,16.7% (inactive),-3.89% (inactive),> 46 µM (inactive),inactive,inactive,inactive,1.83% (inactive),1.7%,6.37%,inactive,,
O=C(Nc1cccc(F)c1)N1CC[C@@]2(CCCN(C(=O)c3cccc(F)c3)C2)C1,> 11.4 µM (inactive),-6.61% (inactive),12.6 µM (active),16.9% (inactive),-1.65% (inactive),> 46 µM (inactive),inactive,inactive,inactive,6.49% (inactive),12.4%,22.3%,inactive,,
Cc1noc(C)c1C(=O)N1CCC2(CCCN(c3ccccc3)C2)CC1,> 11.4 µM (inactive),-12.1% (inactive),inactive,-9.55% (inactive),-1.28% (inactive),> 46 µM (inactive),inactive,inactive,inactive,-0.946% (inactive),8.91%,9.27%,inactive,,
COc1ccc(C(=O)N2CCC3(CC2)CN(Cc2ccc(C#N)cc2)C3)cc1,> 11.4 µM (inactive),11% (inactive),inactive,-0.922% (inactive),8.44% (inactive),> 46 µM (inactive),inactive,inactive,inactive,-3% (inactive),13.1%,11.7%,inactive,,
O=C(Nc1ccccc1)N1CC[C@@]2(CCCN(C(=O)c3cnccn3)C2)C1,> 11.4 µM (inactive),6.39% (inactive),inactive,7.42% (inactive),-0.789% (inactive),> 46 µM (inactive),inactive,inactive,inactive,1.67% (inactive),12.8%,16%,inactive,,
CC(C)CN1CC[C@@]2(CCCN(C(=O)c3cnccn3)C2)C1,> 11.4 µM (inactive),6.22% (inactive),inactive,13.6% (inactive),4.96% (inactive),> 46 µM (inactive),inactive,inactive,inactive,3.32% (inactive),15.7%,22.3%,inactive,,-0.465% (inactive)
CC(C)NC(=O)N1CC2(CCN(C(=O)c3ccco3)CC2)C1,> 11.4 µM (inactive),-14.7% (inactive),inactive,16.4% (inactive),-2.76% (inactive),> 46 µM (inactive),inactive,inactive,,-0.739% (inactive),-15.7%,-15.1%,inactive,,0.544% (inactive)
COc1ccccc1CN1CCC2(CC1)CCN(C(C)=O)CC2,> 11.4 µM (inactive),-6.68% (inactive),inactive,-28.3% (inactive),0.91% (inactive),> 46 µM (inactive),inactive,inactive,,0.897% (inactive),3.13%,3.76%,inactive,5.01 µM (active),
